Assay outcomes from PubChem BioAssay.
In the library only some 2.6% were active in any assay of this set; here they are far more common.
HIF-2a block – HIF-2a reporter inhibitors, primary screen, luminescence, 786-0 RCC cells; 786-0 RCC cells HIF-2a reporter, luciferase luminescence, overnight; inhibition, % at 18.8 µM; 360,000 compounds, 0.72% hits; AID 624352, 2012;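 active = inhibition of the luminescence signal of 40% or more relative to plate controls, in a single-dose primary screen at 18.75 µM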
Peg3 prom inh – Peg3 promoter-driven luciferase inhibitors, primary screen, cell-based, HeLa, luciferase luminescence; 360,000 compounds, 1.7% hits; inhibition, % at 20 µM; HeLa PEG-Prom luciferase reporter, overnight;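 active = inhibition of at least 50% at 20 µM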
KKLEB tox – cytotoxicity in KKLEB CF airway cells, primary screen, cytotoxicity control for CF NF-kB inhibitor project, cell-based, uHTS, fluorescence assay plates | KKLEB CF airway cells viability, ATPlite luminescence, overnight; hits give low values; cells stimulated with P. aeruginosa culture filtrate | activity change (cytotoxicity), % at 5 µM | 360,000 compounds, 0.36% hits | AID 602141, 2011;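 active = corrected activity change at or below -50% at 5 µM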
Shn3 inh set2 – reduction of Shn3 3'UTR firefly luciferase signal, primary screen, Schnurri-3 inhibitor project, cell-based, Clone20 osteoblasts, set 2; inhibition, % at 12.5 µM; Clone20 osteoblast Shn3 3'UTR firefly luciferase, 24 h; 360,000 compounds, 0.52% hits;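 active = mean inhibition of at least 75% with every replicate also reaching 75%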
CF NFkB inh – inhibitors of PAF-induced NF-kB signaling, primary screen, cell-based, GFP fluorescence, uHTS. KKLEB NF-kB-GFP reporter, GFP fluorescence overnight. inhibition, % at 5 µM. 360,000 compounds, 0.86% hits;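 active = at least 50% inhibition at 5 µM, scaled per plate between neutral and stimulator controls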;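 note: PAF is a Pseudomonas aeruginosa culture filtrate used as stimulus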
Mdm2-MdmX confirm – retested Mdm2-MdmX interaction blockers, confirmation, cell-based, luminescence, single concentration, set 2; 740 compounds, 99% hits; AID 504601, 2011; SaOS-2 split-luciferase Mdm2/MdmX complementation; shares compounds with HIF-2a block; inhibition, % at 8 µM;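 active = mean inhibition of the luminescence signal across two replicates at or above 26 percent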
HIF-2a conf – HIF-2a reporter inhibitor retest, confirmation, luminescence, 786-0 RCC cells; shares compounds with HIF-2a block; HIF-2a luciferase reporter luminescence, overnight; inhibition, % at 18.8 µM; 1,800 compounds, 56% hits; AID 651580, 2012;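 active = mean inhibition across four replicates of at least 40 percent at the single tested concentration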
HIF-1a counter – HIF-1a luciferase reporter signal reduction – MiaPaCa-2 cells, single concentration, counter-screen for HIF-2a inhibitor project, confirmation; MiaPaCa-2 HIF-1a luciferase reporter, desferoxamine, overnight; shares compounds with HIF-2a block; 1,800 compounds, 72% hits; AID 651589, 2012; inhibition, % at 18.8 µM;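 active = mean inhibition of the reporter signal across four replicates at the single tested dose of 50% or more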
Numbers stand for hits; – = inactive; · = no result given.

SMILES	HIF-2a block	Peg3 prom inh	KKLEB tox	Shn3 inh set2	CF NFkB inh	HIF-2a conf	HIF-1a counter	others
NC(Cc1ccc(Cl)cc1)c1csc(NC(=O)NCC2CCCCC2)n1 (stereo unspecified)	61.4	92.5	–	84.2	–	–	101.0
CC(C)N(c1ccccc1)c1ccc(NC(=O)CCl)cc1	82.1	90.9	-85.6	–	82.5	62.0	99.8	Mdm2-MdmX confirm=102.2
O=[N+]([O-])c1ccc(O)c(-c2nc(-c3ccccc3)c(-c3cccs3)[nH]2)c1	–	–	-60	–	62	·	·	Mdm2-MdmX confirm=95
COc1ccc(OC)c(-c2cc(C(=O)N/N=C/c3ccc(F)cc3)c3ccccc3n2)c1	–	–	–	–	–	·	·
CC1(Oc2ccccc2)CCN(Cc2csc3ccccc23)C1 (stereo unspecified)	–	–	–	–	–	·	·
CCOc1ccc2nc(SCc3ccc(CC(=O)O)cc3)c(C#N)cc2c1	82.9	–	–	–	–	89.1	57.2
CC(=O)c1ccc(NC(=O)c2cnn3ccccc23)cc1	75.3	–	–	–	–	86.3	–
COc1ccc2oc(=O)c(C(=O)Nc3ccccc3O)cc2c1	–	–	–	–	–	·	·
NC[C@H](Cc1ccccc1)NCCCCC1CCCCC1	–	–	–	–	–	·	·
COCCNCC(O)CON=C1c2ccccc2-c2ccccc21 (stereo unspecified)	–	–	–	–	–	·	·
Cc1ccccc1N/C(SCc1ccc(Cl)cc1)=C(/C#N)C(=O)NCc1ccco1	–	–	–	–	–	·	·
O=C1CCCC[C@@H](O)[C@H](O)C[C@H](c2ccccc2)O1	–	·	·	·	·	·	·
N#Cc1c(-c2ccccc2)c(C#N)c2nc3ccccc3n2c1N	–	–	–	–	–	·	·
Cc1n[nH]c(=O)c2c(NC(=O)COC(=O)/C=C/c3cccc(C(F)(F)F)c3)oc(C)c12	–	–	–	–	–	·	·
CCOc1cc(S(=O)(=O)n2nc(C)cc2C)ccc1Br	–	–	–	–	–	·	·
CNS(=O)(=O)c1ccc(C(C)(C)C)cc1	–	–	–	–	–	·	·
Cc1noc(C)c1NC(=O)N(C)C[C@@H]1Oc2ncc(Br)cc2C(=O)N([C@H](C)CO)C[C@@H]1C	–	–	–	–	–	·	·
O=C(O)c1cccc(-c2nnn(Cc3ccccc3Cl)n2)c1	64.7	–	–	–	–	62.9	–
Cc1nc2ccccc2n1-c1nc(-c2ccco2)cc(C(F)(F)F)n1	45.9	71.9	-81.9	–	93.9	–	80.1
C=CC(=O)Nc1ccc(Nc2nc(NC3CCC(N(C)C)CC3)nc3c2ncn3C(C)C)cc1 (stereo unspecified)	76	107	-74	94	94	·	·	Mdm2-MdmX confirm=103
COc1cc(O)c(/C=N/NC(=O)c2ccncc2)c(OC)c1[N+](=O)[O-]	–	–	–	–	–	·	·
COc1ccc(C(=O)c2ccc(CC(=O)O)s2)cc1	59	–	–	–	–	66	61
CN(C)c1ncnc2c1ncn2C1OC(CO)C(O)C1O (stereo unspecified)	52.0	–	–	95.7	–	–	–
C/C(=N\Nc1cc(C)nc(-c2ccccc2O)n1)c1ccccc1O	–	–	–	–	80	·	·	Mdm2-MdmX confirm=73
CCN1CCCC1CNC(=O)C1CCN(Cc2nc(-c3cccc(Br)c3)oc2C)CC1 (stereo unspecified)	66.0	90.9	–	–	–	–	104.0
SMILES	HIF-2a block	Peg3 prom inh	KKLEB tox	Shn3 inh set2	CF NFkB inh	HIF-2a conf	HIF-1a counter	others
O=C(/C=C\Nc1ccccn1)c1ccc(Cl)cc1	46	–	–	–	–	–	–
CC(=O)Nc1ccc(NC(=O)c2cc(-c3cc(C)c(C)cc3O)n[nH]2)cc1	–	–	–	–	–	·	·
CC(C)c1ccc(NC(=O)C2Cc3c(-c4cccc(F)c4)ccnc3O2)cc1 (stereo unspecified)	–	–	–	–	–	·	·
CN(CC(=O)Nc1ccccc1Br)C(=O)C1CCN(C(=O)c2ccc(Cl)cc2)CC1	–	–	–	–	–	·	·
CCOC(=O)C(CC)(CC)C(=O)/C=C/c1ccc(Br)cc1	58	75	–	–	–	–	106
CCOC(=O)c1ccc(-c2ccc(N3C(c4cccc(OC)c4)=Cc4ccc(F)cc4C3CC(C)=O)cc2)cc1F (stereo unspecified)	65	·	·	·	·	–	–
COc1cc(OC)c(OC)cc1/C=N/NC(=O)c1cc(-c2cccn2C)n[nH]1	–	–	–	–	–	·	·
O=C(CN1C(=O)c2ccccc2S1(=O)=O)c1ccc(OC(F)F)cc1	52	56	–	–	–	75	64
CCCNC(=O)C1CN(S(=O)(=O)c2ccc(Cl)s2)c2ccccc2O1 (stereo unspecified)	–	–	–	–	–	·	·
O=C1Nc2cccnc2N(C(=O)CCl)c2ccccc21	41.9	63.1	–	–	–	–	–
COc1ccc(C[C@H](N)C(=O)N[C@H]2[C@@H](O)[C@H](n3cnc4c(N(C)C)ncnc43)O[C@@H]2CO)cc1	94.9	102.3	–	–	–	94.9	105.1	Mdm2-MdmX confirm=103.0
Nc1nnnn1/N=C/C(Br)=C/c1ccccc1	83.0	114.1	-94.4	97.3	91.2	–	104.1	Mdm2-MdmX confirm=102.7
O=C(NCc1ccc(F)cc1)N1CCN(C(=O)c2ccccc2)CC1	–	–	–	–	–	·	·
O=[N+]([O-])c1c(Nc2ccccc2O)cc(Cl)c2nonc12	95	100	–	97	80	98	99	Mdm2-MdmX confirm=103
Cc1cccc(NC(=O)c2nc[nH]c2C(=O)NCCN(CCNC(=O)c2[nH]cnc2C(=O)Nc2cccc(C)c2)CCNC(=O)c2[nH]cnc2C(=O)Nc2cccc(C)c2)c1	–	–	–	–	–	·	·
O=C(CCl)Nc1ccc(-c2ccccc2)cc1	–	104.4	–	–	–	·	·	Mdm2-MdmX confirm=102.2
COCCCN(C(=O)c1ccc(N2CCCC2=O)cc1)c1c(N)n(Cc2ccccc2)c(=O)[nH]c1=O	–	–	–	–	–	·	·
Cc1ccc(-c2[nH]c3ccccc3c2SCCNC(=O)c2ccc(S(=O)(=O)N3CCOCC3)cc2)cc1	36.1	–	–	–	–	–	–
CC(C(=O)NCC1CCCCC1)N1CCN(S(=O)(=O)c2ccccc2F)CC1 (stereo unspecified)	–	–	–	–	–	·	·
